{"source": "PubChem BioAssay AID1347084", "about": "(National Center for Advancing Translational Sciences (NCATS), 2019)", "note": "Where “and” joins values, the source holds several entries; their conditions need not be identical. Equal values may be shown once. Records with an inconclusive call do not appear. Calls of active or inactive are those of the source. Calls follow the shape of the full dose curve."}
{"assay": "qHTS for Inhibitors of the Functional Ribonucleoprotein Complex (vRNP) of Lymphocytic Choriomeningitis Arenaviruses (LCMV): LCMV Confirmatory Screen - GLuc reporter signal", "settings": "LCMV minigenome vRNP, Gaussia luciferase reporter; series mostly up to 53.9 µM; activity change, negative = inhibition: at the top concentration"}
{"smiles": "COCCOC(=O)C1=C(C)NC(C)=C(C(=O)OC/C=C/c2ccccc2)C1c1cccc([N+](=O)[O-])c1", "note": "(configuration not stated)", "Potency": "21.7 µM (active)"}
{"smiles": "CCC1OC2(C)C(O)C(/C=C/C=C/C=C/c3oc(=O)cc(OC)c3C)OC1(C)C2OC(C)=O", "note": "(configuration not stated)", "Potency": "0.109 µM (active)"}
{"smiles": "O=C1Cc2cc(CCN3CCN(c4nsc5ccccc45)CC3)c(Cl)cc2N1", "activity change, negative = inhibition": "-22.9% (inactive)"}
{"smiles": "Clc1nccc2c1ccc1ccccc12", "activity change, negative = inhibition": "-21.7% (inactive)"}
{"smiles": "CCn1c(-c2nonc2N)nc2cnc(Oc3cccc(NC(=O)c4ccc(OCCN5CCOCC5)cc4)c3)cc21", "Potency": "4.32 µM (active)"}
{"smiles": "Cc1cccc(-c2[nH]c(C(C)(C)C)nc2-c2ccc3c(c2)OCO3)n1", "Potency": "3.43 µM (active)"}
{"smiles": "N#CC(=C(\\N)Sc1ccccc1N)/C(C#N)=C(/N)Sc1ccccc1N", "Potency": "27.3 µM (active)"}
{"smiles": "FC(F)(F)c1ccc(C=Cc2nc(COc3ccc(CCCCn4ccnn4)cc3)co2)cc1", "Potency": "0.0153 µM (active)"}
{"smiles": "Cc1ncc([N+](=O)[O-])n1CC(C)O", "note": "(configuration not stated)", "activity change, negative = inhibition": "5.61% (inactive)"}
{"smiles": "CN1CCN(C2=Nc3cc(Cl)ccc3Nc3ccccc32)CC1", "Potency": "30.6 µM (active)"}
{"smiles": "O=C1c2ccccc2-n2c1nc1ccccc1c2=O", "Potency": "1.22 µM (active)"}
{"smiles": "Cc1ccccc1-n1c(Cn2nc(-c3cccc(O)c3)c3c(N)ncnc32)nc2cccc(C)c2c1=O", "Potency": "30.6 µM (active)"}
{"smiles": "CCCCC[C@H](O)/C=C/C=C/C/C=C\\CCCC(=O)O", "activity change, negative = inhibition": "4.12% [at 0.666 µM] (inactive)"}
{"smiles": "O=C(Nc1ccc([N+](=O)[O-])cc1Cl)c1cc(Cl)ccc1O", "Potency": "0.863 µM (active)"}
{"smiles": "CCC(C)c1nccnc1OC", "note": "(configuration not stated)", "activity change, negative = inhibition": "-25.6% [at 110 µM] (inactive)"}
{"smiles": "CC(O)C(O)[C@H]1CNc2nc(N)[nH]c(=O)c2N1", "note": "(some centres not stated)", "activity change, negative = inhibition": "4.42% (inactive)"}
{"smiles": "CC[C@@]1([C@@H]2O[C@@H]([C@H]3O[C@@](O)(CO)[C@H](C)C[C@H]3C)C[C@H]2C)CC[C@H]([C@]2(C)CC[C@]3(C[C@H](O)[C@@H](C)[C@@H]([C@@H](C)[C@@H](OC)[C@H](C)C(=O)O)O3)O2)O1", "Potency": "0.168 µM (active)"}
{"smiles": "CC12C(=O)OC(=O)C1(C)C1CCC2O1", "note": "(configuration not stated)", "Potency": "9.68 µM (active)"}
{"smiles": "CCc1cncnc1N1CCN(Cc2nc3ccc(C(F)(F)F)cc3[nH]2)CC1", "Potency": "4.44 µM (active)"}
{"smiles": "S=C(NCc1ccc2c(c1)OCO2)N1CCN(c2ncnc3c2oc2ccccc23)CC1", "Potency": "2.22 µM (active)"}
{"smiles": "CCN(CC)C(=O)N[C@@H]1C=C2c3cccc4[nH]cc(c34)C[C@@H]2N(C)C1", "activity change, negative = inhibition": "-19.4% (inactive)"}
{"smiles": "COc1ccc(Cc2nccc3cc(OC)c(OC)cc23)cc1OC", "Potency": "1.93 µM (active) and 3.43 µM (active)"}
{"smiles": "CCCCCC[C@H]1C(=O)O[C@H](C)[C@H](NC(=O)c2cccc(NC=O)c2O)C(=O)O[C@@H](C)[C@@H]1OC(=O)CC(C)C", "Potency": "0.0343 µM (active)"}
{"smiles": "CNCCCC1c2ccccc2C=Cc2ccccc21", "Potency": "30.6 µM (active)"}
{"smiles": "C=C1CC[C@@H]2[C@](C)(CO)[C@H](O)CC[C@@]2(C)[C@@H]1/C=C/C1=CCOC1=O", "Potency": "21.7 µM (active)"}
{"smiles": "CC[C@@H](C(=O)O)[C@@H]1O[C@@H]([C@@H](C)[C@H](O)[C@H](C)C(=O)[C@H](CC)[C@H]2O[C@]3(C=C[C@@H](O)[C@]4(CC[C@@](C)([C@H]5CC[C@](O)(CC)[C@H](C)O5)O4)O3)[C@H](C)C[C@@H]2C)[C@@H](C)C[C@@H]1C", "Potency": "0.0627 µM (active)"}
{"smiles": "CC1OC(=O)[C@@H](C(C)C)NC(=O)C(C(C)C)OC(=O)[C@H](C(C)C)NC(=O)C(C)OC(=O)[C@@H](C(C)C)NC(=O)C(C(C)C)OC(=O)[C@H](C(C)C)NC(=O)C(C)OC(=O)[C@@H](C(C)C)NC(=O)C(C(C)C)OC(=O)[C@H](C(C)C)NC1=O", "note": "(some centres not stated)", "Potency": "0.153 µM (active)"}
